NIH3T3 tox = NIH 3T3 cell cytotoxicity. Potency, µM (titrated, usually from 96.7 µM), for inactives: at the top dose activity change, negative = cytotoxicity, usual class: inhibitors. actives 4.3% (n = 94,000). NIH 3T3 viability, CellTiter-Glo ATP luminescence, 48-72 h; note: nearly all actives have a fitted effect of over 55% in size
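Cytotoxicity was measured by CellTiter-Glo ATP luminescence after 48 or 72 h compound exposure at 37 °C. Mouse NIH 3T3 fibroblasts were seeded at 400 cells/well and dosed by 23 nL pin transfer.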
GPT2 inhibitor = blocks human glutamate pyruvate transaminase 2; Potency, µM (titrated, usually from 57.7 µM), without a hit: at the highest dose activity change, negative = inhibition, most hits filed as inhibitors; actives 0.25% (n = 100,000); AID 1671188; Q8TD30; Recombinant GPT2, coupled pyruvate oxidase/HRP Amplex Red fluorescence; note: nearly all actives have a fitted effect of over 60% in size
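GPT2 10ng/uL, a-KG 250uM, L-Ala 2mM, HEPES pH7.5 + 0.0001% Tween; 30 min RT. Then Amplex mix (PO/HRP/ThPP), 30 min RT dark, fluorescence. AOA 50uM used as positive control.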
NPR1 antag = antagonists of human natriuretic peptide receptor Npr1; actives 1.6% (n = 76,000); AID 1347048; HEK293 hNpr1 GloSensor cGMP, ANP-stimulated luminescence; P16066; Potency, µM (series often up to 46.3 µM), without a hit: at the top dose activity change, negative = inhibition, most hits filed as inhibitors; calls by dose curve; note: nearly all actives have a fitted effect of over 60% in size
Target sequence (P16066 whole entry, looked up): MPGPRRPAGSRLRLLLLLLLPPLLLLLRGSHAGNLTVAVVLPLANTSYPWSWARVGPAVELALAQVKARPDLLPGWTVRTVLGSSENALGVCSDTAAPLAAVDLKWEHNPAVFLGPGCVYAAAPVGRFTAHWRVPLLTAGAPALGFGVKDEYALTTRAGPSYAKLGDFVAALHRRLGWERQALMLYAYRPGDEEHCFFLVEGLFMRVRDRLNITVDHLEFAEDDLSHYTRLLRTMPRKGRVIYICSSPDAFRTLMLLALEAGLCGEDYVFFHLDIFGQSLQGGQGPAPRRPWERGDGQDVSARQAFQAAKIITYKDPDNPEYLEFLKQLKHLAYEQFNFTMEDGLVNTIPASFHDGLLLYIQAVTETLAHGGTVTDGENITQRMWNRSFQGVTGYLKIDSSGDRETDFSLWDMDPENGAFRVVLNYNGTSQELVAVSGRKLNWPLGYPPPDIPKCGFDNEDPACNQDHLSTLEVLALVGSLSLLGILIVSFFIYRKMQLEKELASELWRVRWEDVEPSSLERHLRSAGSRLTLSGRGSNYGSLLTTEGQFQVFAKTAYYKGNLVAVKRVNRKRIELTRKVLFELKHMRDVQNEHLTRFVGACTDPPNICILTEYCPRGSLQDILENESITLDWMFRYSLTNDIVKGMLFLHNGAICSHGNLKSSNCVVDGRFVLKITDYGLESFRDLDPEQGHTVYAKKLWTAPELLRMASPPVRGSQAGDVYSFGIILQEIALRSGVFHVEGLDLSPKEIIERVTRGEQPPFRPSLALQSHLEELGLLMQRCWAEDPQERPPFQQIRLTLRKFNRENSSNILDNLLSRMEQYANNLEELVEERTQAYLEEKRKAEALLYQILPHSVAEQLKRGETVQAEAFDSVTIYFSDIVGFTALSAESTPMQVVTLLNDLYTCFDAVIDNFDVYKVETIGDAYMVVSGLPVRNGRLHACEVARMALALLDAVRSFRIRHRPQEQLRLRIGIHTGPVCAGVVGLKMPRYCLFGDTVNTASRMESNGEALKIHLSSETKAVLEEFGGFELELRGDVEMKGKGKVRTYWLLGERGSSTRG
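Compound pre-incubated 30 min at room temperature on GloSensor-loaded HEK293 cells stably carrying hNpr1 and the pGS-40F cGMP biosensor. Stimulation uses hNppA at 0.1 nM final; luminescence is taken at baseline and 20 min post-agonist.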
FLuc inh = blocks purified firefly luciferase enzyme activity | P08659 | purified P. pyralis luciferase, luminescence, biochemical | Potency, µM (doses to about 115 µM), usual class: inhibitors | actives 2.5% (n = 76,000); note: nearly all actives have a fitted effect of over 65% in size
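Luminescence read by CCD imaging after purified firefly luciferase (10nM final) was added to substrate buffer holding 10uM D-luciferin and 10uM ATP, pH 7.5, pre-dosed with compound.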
HEK cytotox = kills HEK 293 cells; HEK 293 viability, ATP luminescence (CellTiter-Glo), 48-72 h; Potency, µM (highest dose often 115 µM), without a hit: top-dose activity change, negative = cytotoxicity, actives largely listed as inhibitors; actives 6.6% (n = 94,000); note: nearly all actives have a fitted effect of over 60% in size
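Cells seeded first (HEK 293, 250 cells/well), then compound added by pintool. Incubation ran 48 or 72 hr at 37 degree Celsius. CellTiter-Glo was added and luminescence imaged after 10 min at room temperature.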
* marks the source's active call; other numbers are inactive results; [ ] = another dose, or the depositor's remark. This is a sample that favours compounds with a hit; in the whole collection about 10% have one here. Unless noted, calls come from the whole dose curve; as a rule, active = well fitted curve in the direction sought with a large enough effect; inconclusive = small, poorly fitted or top-dose-only effect, or another doubt; inactive = no such curve, though single readings can be large; an effect the other way counts as inactive or inconclusive. % is set by controls: 0 for no effect and ±100 for the full control effect; potency is the fitted concentration of half-maximal effect.

What do the screens show for `CN(C)C(=O)N1CCCC1C(=O)N1CCC(N2Cc3ccccc3C2=O)CC1` (stereo not given)?
NIH3T3 tox: -5%; GPT2 inhibitor: -22%; HEK cytotox: -17%

What do the screens show for `Cc1ccc2c(n1)N(C)[C@H](CO)CCN(Cc1ccc(Cl)cc1)C2`?
NIH3T3 tox: inconclusive; GPT2 inhibitor: inconclusive; NPR1 antag: -2%[70.6 µM]; FLuc inh: inactive; HEK cytotox: 71µM*

What do the screens show for `COc1ccc(CCNC(=O)C2CN(C3CCCC3)C(=O)N2)cc1` (stereo not given)?
NIH3T3 tox: -2%[138 µM]; GPT2 inhibitor: inactive; HEK cytotox: inactive

How did COc1ccccc1-c1ccc2ncn(C3CC3)c(=O)c2n1 do in these assays?
NIH3T3 tox: inconclusive; GPT2 inhibitor: -12%[88.5 µM]; NPR1 antag: 3%[70.6 µM]; FLuc inh: inactive; HEK cytotox: -3%[172 µM]

Results for O=C(NC1CCN(c2cc(-c3ccc(F)cc3)[nH]n2)C1)c1cc(Cl)ccc1F (stereo not given) ?
NIH3T3 tox: 35µM*; GPT2 inhibitor: -6%; NPR1 antag: -18%; FLuc inh: inactive; HEK cytotox: inconclusive

What do the screens show for `CSCCC(=O)N1CCCC(CCc2ccccc2F)C1` (stereo not given)?
NIH3T3 tox: 40µM*; GPT2 inhibitor: inactive; NPR1 antag: -4%; FLuc inh: inactive; HEK cytotox: inconclusive

What do the screens show for `O=C(NCCCc1ccccc1)c1n[nH]c2c1CN(C(=O)c1cc(F)ccc1F)CC2`?
NIH3T3 tox: inconclusive; GPT2 inhibitor: -13%; HEK cytotox: inconclusive

What do the screens show for `Fc1cccc(-n2cc(CN3CCCC4(CCOC4)C3)cn2)c1` (stereo not given)?
NIH3T3 tox: -28%; GPT2 inhibitor: -1%; NPR1 antag: 2%; FLuc inh: inactive; HEK cytotox: -12%

Results for CNC(=O)C1CCCCN1Cc1ccc(-c2ccsc2)cc1 (stereo not given) ?
NIH3T3 tox: inconclusive; GPT2 inhibitor: -1%[88.5 µM]; HEK cytotox: inconclusive

How did CC1Oc2ccc(NC(=O)c3ccc4c(c3)OCO4)cc2CN(Cc2ccccc2)C1=O (stereo not given) do in these assays?
NIH3T3 tox: inconclusive; GPT2 inhibitor: inactive; NPR1 antag: inconclusive; FLuc inh: inactive; HEK cytotox: 20µM*

Results for O=C(Nc1ccccc1Cl)C1CN(C2CCCCC2)C(=O)N1 (stereo not given) ?
NIH3T3 tox: -17%[138 µM]; GPT2 inhibitor: 0%[88.5 µM]; HEK cytotox: -10%[172 µM]

Results for CCCN(C)c1nccnc1OC1CCN(C(=O)C(C)C)C1 (stereo not given) ?
NIH3T3 tox: inconclusive; GPT2 inhibitor: -7%; NPR1 antag: -14%; FLuc inh: 22µM*; HEK cytotox: -16%

Results for CCO[C@H]1CN(C(=O)c2cc(N3CCCCC3)ccc2Cl)C[C@@H]1O ?
NIH3T3 tox: -19%; GPT2 inhibitor: inactive; NPR1 antag: 0%; FLuc inh: inactive; HEK cytotox: -13%

Results for COc1ccccc1Nc1ccnc(N2CCN([S+](=O)([O-])c3cccs3)CC2)n1 ?
NIH3T3 tox: inconclusive; GPT2 inhibitor: 5%; HEK cytotox: inconclusive

What do the screens show for `O=C1N(CCc2ccccc2)CCOC12CCN(Cc1ccc(F)c(Cl)c1)CC2`?
NIH3T3 tox: 45µM*; GPT2 inhibitor: -13%[88.5 µM]; NPR1 antag: inconclusive; FLuc inh: inactive; HEK cytotox: 79µM*

Results for COc1ccc(CCNC(=O)c2cc3c(=O)[nH]c(C)cn3n2)cc1OC ?
NIH3T3 tox: -13%; GPT2 inhibitor: inactive; NPR1 antag: 7%; FLuc inh: inactive; HEK cytotox: 1%

How did Clc1cccc(-c2ccc(CNc3ncncn3)o2)c1 do in these assays?
NIH3T3 tox: inconclusive; GPT2 inhibitor: -22%[11.5 µM]; NPR1 antag: inconclusive; FLuc inh: inconclusive; HEK cytotox: 32µM*

Results for COc1ccc2cc(C3CN(c4ncnc(C)c4C)CCO3)ccc2c1 (stereo not given) ?
NIH3T3 tox: inconclusive; GPT2 inhibitor: -6%; NPR1 antag: 2.5µM*; FLuc inh: inconclusive; HEK cytotox: inconclusive

What do the screens show for `CCN1c2cc(C(=O)NCc3ccc(C(C)C)cc3)ccc2C(=O)N2CCCCCC21` (stereo not given)?
NIH3T3 tox: inconclusive; GPT2 inhibitor: -8%; NPR1 antag: -2%; FLuc inh: inactive; HEK cytotox: inconclusive

Results for N#Cc1cccc(NC(=O)N2Cc3[nH]cnc3C[C@H]2c2nc(-c3ccc(Cl)cc3)no2)c1 ?
NIH3T3 tox: 79µM*; GPT2 inhibitor: -13%; NPR1 antag: -19%; FLuc inh: inactive; HEK cytotox: inconclusive

Results for O=C(Cc1ccccc1)N1CCN(c2ccnc3ccnn23)CC1 ?
NIH3T3 tox: inconclusive; GPT2 inhibitor: -3%[88.5 µM]; HEK cytotox: -4%[172 µM]

Results for O=C1c2cc(N3CCOCC3)nc(-c3cccc(F)c3)c2CN1CC1CC1 ?
NIH3T3 tox: inconclusive; GPT2 inhibitor: -14%[88.5 µM]; NPR1 antag: -23%[70.6 µM]; FLuc inh: inactive; HEK cytotox: 112µM*

Results for O=C(CC1COCCN1)N(CCc1c[nH]c2ccccc12)C1CCCCC1 (stereo not given) ?
NIH3T3 tox: inconclusive; GPT2 inhibitor: -17%; NPR1 antag: -1%; FLuc inh: inactive; HEK cytotox: inconclusive

How did CC(C)CCNC(=O)CCC1CCCN(S(=O)(=O)c2cccc(F)c2)C1 (stereo not given) do in these assays?
NIH3T3 tox: inconclusive; GPT2 inhibitor: 1%; HEK cytotox: 45µM*

What do the screens show for `Cc1noc2c(NCc3cccnc3)cc(-c3cccc(C(F)(F)F)c3)nc12`?
NIH3T3 tox: 79µM*; GPT2 inhibitor: -16%[88.5 µM]; NPR1 antag: -5%[70.6 µM]; FLuc inh: inactive; HEK cytotox: 100µM*

How did Cn1nccc1C(=O)N1CCC2(CC1)OC(=O)N(Cc1ccccc1)C2(C)c1cccnc1 (stereo not given) do in these assays?
NIH3T3 tox: 28µM*; GPT2 inhibitor: 4%; NPR1 antag: 0%; FLuc inh: inactive; HEK cytotox: inactive

What do the screens show for `CCOCC1(C)COc2ccc(C(=O)Nc3ccc(OC)nc3)cc2N1` (stereo not given)?
NIH3T3 tox: inconclusive; GPT2 inhibitor: -15%[88.5 µM]; NPR1 antag: -11%[70.6 µM]; FLuc inh: inconclusive; HEK cytotox: inconclusive

How did Cc1ccc(C(=O)N2CCCCCCNC(=O)[C@@H]3C[C@@H](c4nc(Cc5ccccc5)no4)C[C@@H]32)s1 do in these assays?
NIH3T3 tox: inconclusive; GPT2 inhibitor: inactive; NPR1 antag: 0%; FLuc inh: inactive; HEK cytotox: 79µM*

How did COc1cccc(NC(=O)C2(C)COCc3cnc(Nc4ccccc4)nc32)c1 (stereo not given) do in these assays?
NIH3T3 tox: 79µM*; GPT2 inhibitor: inactive; NPR1 antag: -20%[70.6 µM]; FLuc inh: inactive; HEK cytotox: 100µM*

What do the screens show for `Cc1cc(Cl)ccc1-n1nc(C)c([C@@H]2C=C[C@@H](NC(=O)c3ccc(N(C)C)cc3)C2)c1C`?
NIH3T3 tox: inconclusive; GPT2 inhibitor: -7%; NPR1 antag: inconclusive; FLuc inh: 18µM*; HEK cytotox: inconclusive
